Compounds with a hit are over-represented: about 1.7% of the library has one in this group of screens.
PAD4 inh = blocks human protein arginine deiminase 4; Q9UM07; recombinant PAD4, RCA probe fluorescence polarization; inhibition, % at 6.36 µM; 0.41% of 330,000 active; AID 485272;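 active = percent inhibition above a cutoff equal to the mean of all tested compounds plus 3 SD, cut at about 15% in these data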
GSTO1 inh = blocks human GSTO1 in RBBP9 counter-screen; recombinant GSTO1, activity-based probe fluorescence polarization; AID 1974; inhibition, % at 5.96 µM; 1.1% of 300,000 active;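 active = inhibition above the campaign mean inhibition plus 3 SD, cut at about 35% in these data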
Target sequence (P78417 whole entry, looked up): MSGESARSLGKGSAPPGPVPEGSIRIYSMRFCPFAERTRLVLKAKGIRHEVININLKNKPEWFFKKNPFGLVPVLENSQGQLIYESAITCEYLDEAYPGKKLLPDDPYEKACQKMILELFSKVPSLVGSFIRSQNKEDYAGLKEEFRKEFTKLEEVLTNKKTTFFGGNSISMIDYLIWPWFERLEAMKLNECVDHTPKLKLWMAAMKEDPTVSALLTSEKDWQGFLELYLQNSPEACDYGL
EBNA-1 inh = blocks EBNA-1 binding to DNA | EBNA-1 DNA binding, fluorescence polarization | inhibition, % at 14.8 µM | 0.34% of 300,000 active; in the data active = inhibition above about 28%
LYPLA2 inh = counter-screen for PME1 inhibitors: inhibitors of human LYPLA2 | recombinant LYPLA2, FP-Rh probe fluorescence polarization | AID 2177 | inhibition, % at 5.9 µM | O95372 | 0.38% of 320,000 active;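 active = inhibition above the screen-wide mean plus 3 SD, limit set per campaign, cut at about 26% in these data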
Target sequence (O95372 whole entry, looked up): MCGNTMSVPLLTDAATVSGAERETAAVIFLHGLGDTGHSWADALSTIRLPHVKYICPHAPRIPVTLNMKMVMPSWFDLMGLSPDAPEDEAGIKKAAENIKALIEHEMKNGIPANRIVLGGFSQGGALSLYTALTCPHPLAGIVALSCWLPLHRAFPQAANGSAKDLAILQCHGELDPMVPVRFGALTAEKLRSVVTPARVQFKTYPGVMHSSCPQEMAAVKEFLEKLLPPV
ZTA counter = counter-screen for EBNA-1 inhibitors: inhibitors of Epstein-Barr virus ZTA | P03206 | ZTA-DNA binding, fluorescence polarization | inhibition, % at 11 µM | 0.15% of 320,000 active | AID 2234; in the data active = inhibition above about 33%
LYPLA1 counter = LYPLA1 (human) inhibition in PME1 counter-screen | O75608 | inhibition, % at 5.9 µM | recombinant LYPLA1, FP-Rh probe fluorescence polarization | 0.16% of 320,000 active;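 active = inhibition above the mean of all tested compounds plus 3 SD, set per campaign, cut at about 14% in these data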;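 note: inhibitors block serine hydrolase probe labeling of LYPLA1 so polarization falls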
LYPLA1 conf = counter-screen for PME1 inhibitors: confirmation of human LYPLA1 inhibitors; shares compounds with LYPLA1 counter; recombinant LYPLA1, FP-Rh probe fluorescence polarization; inhibition, % at 5.9 µM; 69% of 480 active; AID 2233;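 active = mean inhibition across replicates above the hit cutoff set in the primary screen, cut at about 15% in these data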;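 note: loss of FP-Rh probe labeling of LYPLA1 seen as lower polarization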
LYPLA2 confirm = counter-screen for PME1 inhibitors: confirmation of human LYPLA2 inhibitors. inhibition, % at 5.9 µM. 72% of 1,100 active. shares compounds with LYPLA2 inh. recombinant LYPLA2, FP-Rh probe fluorescence polarization;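 active = mean inhibition across replicates above the hit cutoff set in the primary screen, cut at about 26% in these data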;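 note: blocked labeling of the enzyme by serine hydrolase FP-Rh probe lowers polarization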
Hits are given with their value; . = inactive; / = no result shown.

SMILES	PAD4 inh	GSTO1 inh	EBNA-1 inh	LYPLA2 inh	ZTA counter	LYPLA1 counter	LYPLA1 conf	LYPLA2 confirm
COc1ccccc1N1CCN(C(=O)C2CCC(Cn3c(=S)[nH]c4ccccc4c3=O)CC2)CC1 (stereo not drawn)	.	.	.	.	.	.	/	/
O=C(COc1ccc(Cl)cc1)N1CCN(c2ccc([N+](=O)[O-])c(N3CCOCC3)c2)CC1	.	.	.	32	.	68	75	29
C[C@H]1CC[C@@]2(O[C@@H](CCO)C[C@H](O)[C@H]2O)O1	.	.	.	.	.	.	/	/
Cc1[nH]c2ccccc2c1CC#N	.	.	.	.	.	.	/	/
Cc1ccc(C(=O)NCc2ccc3c(c2)OCO3)cc1	.	.	.	.	.	.	/	/
O=C(/C=C/c1ccccc1)N1CCN(CCN2C(=O)c3cccc4cccc(c34)C2=O)CC1	.	.	.	64	.	37	35	59
CSc1ccccc1NC(=O)CN(C)CC(=O)NCC(=O)Nc1ccc(F)cc1	.	.	.	.	.	.	/	/
CCN(CC)C(=O)Cn1cc(S(=O)(=O)CC(=O)Nc2ccc(C(N)=O)cc2)c2ccccc21	.	.	.	.	.	.	/	/
O=C(C1CCC(Cn2c(=S)[nH]c3ccccc3c2=O)CC1)N1CCN(c2ccccc2)CC1 (stereo not drawn)	.	.	.	53	.	36	45	52
COc1ccc(N2CCN(C(=O)C3CCC(Cn4c(=S)[nH]c5ccccc5c4=O)CC3)CC2)cc1 (stereo not drawn)	.	.	.	83	.	40	43	84
CC(=O)c1ccc(OCc2cc(C(=O)N(C)CCOc3ccc(C)cc3)no2)cc1	.	.	.	26	.	20	23	.
O=C(/C=C/c1ccc(Br)cc1)N1CCN(c2cccc(C(F)(F)F)c2)CC1	.	.	.	78	.	46	49	63
CCOc1cccc(CNn2cnnc2)c1OCc1ccccc1Cl	.	.	.	.	.	.	/	/
O=C(COc1ccccc1Cl)Nc1ccc(N2CCCC2)cc1	.	.	.	27	.	33	.	.
COc1ccc(C2/C=C\CN(C(=O)Nc3ccc(C(F)(F)F)cc3)CC(=O)N2Cc2ccc(F)cc2)cc1 (stereo not drawn)	.	.	.	.	.	.	/	/
CCOC(=O)C1CCN(c2ncnc3c2nnn3Cc2ccccc2Cl)CC1	.	.	.	48	.	28	40	54
COC(=O)c1ccc(N2CCN(C(=O)C3CC3)CC2)c([N+](=O)[O-])c1	.	.	.	.	.	.	/	/
O=C(c1cccc(C(F)(F)F)c1)c1c[nH]c(C(=O)NCCCN2CCOCC2)c1	.	.	.	.	.	.	/	/
O=C(N/N=C/c1ccc(OC(F)F)cc1)c1ccc(CSc2nc3ccccc3[nH]2)cc1	.	.	.	.	.	.	/	/
Cc1ccc(S(=O)(=O)N(C)C)cc1NC(=O)C1CCCN(C(=O)c2ccc(Cl)cc2)C1 (stereo not drawn)	.	.	.	.	.	.	/	/
Cc1cc(NS(=O)(=O)c2ccc(Nc3nc(-c4sc(NC(=O)c5ccccc5)nc4C)cs3)cc2)no1	.	.	.	59	.	41	37	37
CSc1ccccc1OCc1cc(C(=O)N2CCC(Oc3cccnc3)CC2)no1	.	.	.	35	.	36	47	39
O=C(CCCCCCN1C(=O)c2ccccc2C1=O)N1CCC(c2ccccc2)C1 (stereo not drawn)	.	.	.	76	.	68	68	70
O=C(c1cccc(S(=O)(=O)Nc2ccccc2F)c1)N1CCN(c2ccccc2F)CC1	.	.	.	.	.	.	/	/
COc1ccc(C(=O)NC(=S)Nc2ccc(CN3CCOCC3)cc2)cc1Br	.	.	.	44	.	15	22	47
SMILES	PAD4 inh	GSTO1 inh	EBNA-1 inh	LYPLA2 inh	ZTA counter	LYPLA1 counter	LYPLA1 conf	LYPLA2 confirm
COc1ccc(C(=O)NC(=S)Nc2ccc(N3CCOCC3)cc2)cc1Cl	.	.	.	39	.	14	25	55
COc1cc(N)ccc1C(=O)O	.	.	.	.	.	.	/	/
O=C(c1ccc(S(=O)(=O)N2CCCCC2)cc1)N1CCN(CCN2C(=O)c3cccc4cccc(c34)C2=O)CC1	.	.	.	35	.	20	42	60
O=C(N1CCOCC1)n1nnc2ccccc21	.	.	.	47	.	91	94	51
Clc1ccc(CN2C3=NCCCN3c3ccccc32)cc1Cl	.	.	.	.	.	.	/	/
CCCOC(=O)c1ccc(Oc2coc3c(CN(CC)CC)c(O)ccc3c2=O)cc1	.	.	.	34	.	30	32	28
COc1ccc(NC(=O)CC(C)n2ccnc2)cc1 (stereo not drawn)	.	.	.	.	.	.	/	/
CCC(=O)N1CCN(c2ccc(NC(=S)NC(=O)c3cccc([N+](=O)[O-])c3)cc2)CC1	.	.	.	58	.	39	33	55
Brc1c(C[n+]2ccccc2)nc2ccccn12	.	.	.	.	.	.	/	/
Cc1ccnc(NC(=O)C2CCN(S(=O)(=O)c3ccc(C)c(C)c3)CC2)c1	.	.	.	.	.	.	/	/
CCN(CC)Cc1c(O)ccc2c(=O)c(-c3ccc(Cl)cc3)coc12	.	.	.	.	.	.	/	/
NC(=O)c1cc([N+](=O)[O-])ccc1NCC1CCCCC1	.	.	.	43	.	25	31	37
CN(C)c1ccc(S(=O)(=O)NCC(=O)NCCC2=CCCCC2)cc1[N+](=O)[O-]	.	/	/	.	.	.	/	/
COC(=O)[C@@]12CCCN1[C@H](c1ccc(-c3ccc(C(C)=O)cc3)c(OC)c1)[C@H]1C(=O)N(C)C(=O)[C@H]12	.	.	.	.	.	.	/	/
Cc1ccc(CN2CCN(/N=C\c3cccc([N+](=O)[O-])c3)CC2)cc1	.	.	.	28	.	17	19	35
O=C1C=C(c2ccoc2)N2CCC[C@H]2C1	.	/	/	/	/	/	/	/
CC(C)CN1C=C2C(=O)C(C)(OC(=O)C3CCCC3)C(=O)C=C2C=C1c1ccsc1 (stereo not drawn)	.	.	.	.	.	.	/	/
CC#CC(=O)N1CCC(n2nccc2NC(=O)c2ccc3c(c2)OCO3)CC1	.	.	.	31	.	26	37	30
CC(=O)Nc1ccc(NC(=S)NC(=O)c2oc3ccccc3c2C)cc1	.	.	.	.	.	.	/	/
Cn1c(=O)oc2cc(S(=O)(=O)NCCC(=O)NC3CCCC3)ccc21	.	.	.	.	.	.	/	/
CC(C)CCNC(=O)NC(=O)COC(=O)/C=C/c1cccc([N+](=O)[O-])c1	.	.	.	30	.	25	31	32
CCCCCCN1C=CC(=C/C=C(\C#N)C(=O)OCC)C=C1	.	.	.	41	.	25	27	35

Assay outcomes: PubChem, The Scripps Research Institute Molecular Screening Center
